Results filed as inconclusive are left out. Activity calls are given as the source filed them. The call rests on the fitted dose curve; in most records, active means well fitted cell-killing curve with a large enough effect; inconclusive means small, poorly fitted or top-dose-only effect, or effect the other way; inactive means flat fitted curve, though single readings scatter. *1 amine or outer side, *2 acyl side, *3 side chain or, on linkers, in order; H or OH if unused. Where a SMILES comes first, the peptide text is derived from it. [ ]: non-standard residue; d: D form. X13 = O=C(C(CC(O)CO)O[*:1])[*:2]; NMeV = CN[CH](C(=O)O)C(C)C; NMeA = CN[CH](C)C(=O)O; βAla = NCCC(=O)O
Assays:
Assay in all cases: Primary qHTS to identify gynecologic anti-cancer compounds using libraries of approved drugs and bioactive compounds (AID 1345084); further: nearly all actives have a fitted effect of over 55% in size
Settings in all cases: Gynecologic cancer cell panel viability, ATPlite luminescence, 48 h; series mostly up to 57.5 µM
OV90 = tested on: OV90
In short: (§1)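 Cytotoxicity screen measuring ATP content by luciferase luminescence. Each compound is applied at five concentrations for 48 h at 37 C with 5% CO2.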

PA-1 = tested on: PA-1
In short: as §1

SKOV3 = tested on: SKOV3
In short: as §1

Tov-21-G = tested on: Tov-21-G
In short: as §1

Tov112D = tested on: Tov112D
In short: as §1
On the % scale 0 is the no-effect control and ±100 the full control effect.

CC1OC(O[C@@H]2[C@@H](O)[C@H](OC(=O)[C@]34CCC(C)(C)C[C@H]3C3=CCC5[C@@]6(C)CC[C@H](O[C@@H]7O[C@H](C(=O)O)[C@@H](O)[C@H](O[C@@H]8OC[C@@H](O)[C@H](O)[C@H]8O)[C@H]7O[C@@H]7O[C@H](CO)[C@H](O)[C@H](O)[C@H]7O)[C@@](C)(C=O)C6CC[C@@]5(C)[C@]3(C)C[C@H]4O)O[C@H](C)[C@@H]2OC2OC(C)C(OC3OCC(O)C(O)C3O)C(O)C2O)C(O)C(O)C1O (stereo not given in full)
inactive: activity change, negative = cytotoxicity (OV90) 6.42% [at 6.55 µM] | activity change, negative = cytotoxicity (PA-1) -6.4% [at 6.55 µM] | activity change, negative = cytotoxicity (SKOV3) -2.08% [at 6.55 µM] | activity change, negative = cytotoxicity (Tov-21-G) 5.64% [at 6.55 µM] | activity change, negative = cytotoxicity (Tov112D) 10.7% [at 6.55 µM]

CC1(C)C(=O)CCC2(C)C1C(O)C=C1COC(=O)C12O (stereo not given)
inactive: Potency (OV90) | Potency (PA-1) | Potency (SKOV3) | Potency (Tov-21-G) | Potency (Tov112D)

COc1ccc(CCc2nc3cc(-c4c(C)noc4C)ccc3n2C[C@H](C)N2CCOCC2)cc1Cl
inactive: Potency (OV90) | Potency (PA-1) | Potency (SKOV3) | Potency (Tov-21-G) | Potency (Tov112D)

C/C=C1/CC2C(=O)Nc3cc(O)c(OC)cc3C(=O)N2C1 (stereo not given)
inactive: Potency (OV90) | Potency (PA-1) | Potency (SKOV3) | Potency (Tov-21-G) | Potency (Tov112D)

CCC(C)/C=C(C)/C=C/C1=CC2=C(Cl)C(=O)C(C)(OC(C)=O)C(=O)C2=CN1CCCCC(N)C(=O)O (stereo not given)
inactive: Potency (OV90) | Potency (PA-1) | Potency (SKOV3) | Potency (Tov-21-G) | Potency (Tov112D)

O=C(/C=C/c1ccc(O)cc1)O[C@H]1[C@H](OC2CCCCC2O)O[C@H](CO)[C@@H](O)[C@@H]1O (stereo not given in full)
inactive: Potency (OV90) | Potency (PA-1) | Potency (SKOV3) | Potency (Tov-21-G) | Potency (Tov112D)

O=C(O)CCc1ccc(NCc2cccc3c2CCCN3CCOc2ccccc2)cc1F
inactive: Potency (OV90) | Potency (PA-1) | Potency (SKOV3) | Potency (Tov-21-G) | Potency (Tov112D)

CC1(C)O[C@H]2CC(=O)OC[C@@]23C1=C(O)C(=O)[C@]1(C)C3CC[C@@]2(C)[C@H](c3ccoc3)OC(=O)[C@H]3O[C@]321 (stereo not given in full)
inactive: Potency (OV90) | Potency (PA-1) | Potency (SKOV3) | Potency (Tov-21-G) | Potency (Tov112D)

CC(C)CC(c1c(O)c(C=O)c(O)c(C=O)c1O)C1CCC(C)(O)C2CC(C(C)(C)O)CCC12C (stereo not given)
inactive: Potency (OV90) | Potency (PA-1) | Potency (SKOV3) | Potency (Tov-21-G) | Potency (Tov112D)

C=CC1(C)CC=C2C(CCC3C(C)(C(=O)O)CCCC23C)C1 (stereo not given)
inactive: Potency (OV90) | Potency (PA-1) | Potency (SKOV3) | Potency (Tov-21-G) | Potency (Tov112D)

CCC(C)C(=O)O[C@H]1C[C@](C)(O)[C@]23OC(C)(C)[C@H](C[C@H](OC(=O)c4ccccc4)[C@]2(COC(C)=O)[C@H]1OC(=O)C(C)CC)[C@H]3OC(C)=O (stereo not given in full)
inactive: Potency (OV90) | Potency (PA-1) | Potency (SKOV3) | Potency (Tov-21-G) | Potency (Tov112D)

COc1cc(C(CO)CO[C@@H]2O[C@H](CO)[C@@H](O)[C@H](O)[C@H]2O)ccc1O (stereo not given in full)
inactive: Potency (OV90) | Potency (PA-1) | Potency (SKOV3) | Potency (Tov-21-G) | Potency (Tov112D)

O=C(NC1Cc2ccccc2N(C[C@@H](O)CO)C1=O)c1cc2cc(Cl)sc2[nH]1 (stereo not given in full)
inactive: Potency (OV90) | Potency (PA-1) | Potency (SKOV3) | Potency (Tov-21-G) | Potency (Tov112D)

C=C1C(O)C(O)C2(CC3C(C)=CCC4C(C)(C(=O)O)CCCC34C)OC2C1O (stereo not given)
inactive: Potency (OV90) | Potency (PA-1) | Potency (SKOV3) | Potency (Tov-21-G) | Potency (Tov112D)

COc1c(C)c(OCC=C(C)C)cc2c1COC2=O
inactive: Potency (OV90) | Potency (PA-1) | Potency (SKOV3) | Potency (Tov-21-G) | Potency (Tov112D)

Cc1ccc(Cl)cc1N(CC(=O)Nc1c(F)cccc1F)S(C)(=O)=O
inactive: Potency (OV90) | Potency (PA-1) | Potency (SKOV3) | Potency (Tov-21-G) | Potency (Tov112D)

COC(=O)C1=COC(OC2OC(CO)C(O)C(O)C2O)C2C(C)C(OC(C)=O)C(OC(=O)c3ccccc3)C12 (stereo not given)
inactive: Potency (OV90) | Potency (PA-1) | Potency (SKOV3) | Potency (Tov-21-G) | Potency (Tov112D)

C[C@@H]1CC2OC(=O)C3=C2C(CCC3O)[C@@]12C[C@@H](c1ccoc1)OC2=O (stereo not given in full)
inactive: Potency (OV90) | Potency (PA-1) | Potency (SKOV3) | Potency (Tov-21-G) | Potency (Tov112D)

CCC(C)C1NC(=O)C2CCCN2C(=O)C(CC(O)CO)OC(=O)CCNC(=O)C(C)N(C)C(=O)C(C(C)C)N(C)C1=O (stereo not given) (cyclo([X13]PI[NMeV][NMeA][βAla]); configuration not given here)
inactive: Potency (OV90) | Potency (PA-1) | Potency (SKOV3) | Potency (Tov-21-G) | Potency (Tov112D)

CC1CC(=O)[C@]2(O)C(C(=O)OCCc3ccc(O)cc3)=CO[C@@H](O[C@@H]3O[C@H](CO)[C@@H](O)[C@H](O)[C@H]3O)[C@H]12 (stereo not given in full)
inactive: Potency (OV90) | Potency (PA-1) | Potency (SKOV3) | Potency (Tov-21-G) | Potency (Tov112D)

Fc1ccc(-c2c3cccc(C(F)(F)F)c3nn2Cc2ccc(F)cc2Cl)cc1
inactive: Potency (OV90) | Potency (PA-1) | Potency (SKOV3) | Potency (Tov-21-G) | Potency (Tov112D)

— PubChem BioAssay (NCATS)
